Screens as filed in PubChem.
The list is not random: actives were taken first. Their share in the collection is about 6%.
D1 PAM = human D1 dopamine receptor positive modulation; P21728; HEK293 TREx D1 cells, calcium flux, dopamine EC20 potentiation; potentiation, % at 10 µM; 360,000 compounds, 0.036% hits; AID 504651; in the data active means potentiation above about 30%; further: 0% is about no effect
D3 antag = antagonists of human D3 dopamine receptor | P35462 | max response, negative = inhibition, % | 360,000 compounds, 2.5% hits | D3R cells, DiscoveRx beta-arrestin luminescence, antagonist mode; stronger effect = lower value; in the data active means max response below about -50%; inconclusive means no clear call, values can overlap the other calls; further: on the % scale 0 is the no-effect control and ±100 the full control effect
Target sequence (P35462 whole entry, looked up): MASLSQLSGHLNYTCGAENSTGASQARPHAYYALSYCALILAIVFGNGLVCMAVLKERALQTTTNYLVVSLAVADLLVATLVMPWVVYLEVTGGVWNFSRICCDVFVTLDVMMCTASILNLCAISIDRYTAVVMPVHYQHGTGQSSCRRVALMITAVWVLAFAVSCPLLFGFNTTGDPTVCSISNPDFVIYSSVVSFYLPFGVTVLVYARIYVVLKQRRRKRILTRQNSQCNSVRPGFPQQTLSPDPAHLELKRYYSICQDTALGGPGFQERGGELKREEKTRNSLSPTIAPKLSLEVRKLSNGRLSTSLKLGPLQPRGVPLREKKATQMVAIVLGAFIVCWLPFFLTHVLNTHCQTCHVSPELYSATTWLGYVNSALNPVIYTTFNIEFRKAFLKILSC
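Cells expressing the human receptor were seeded at 1500 cells/well, incubated overnight at 37 degrees C in 5% CO2, then exposed to library compounds with dopamine controls for 90 minutes at 37 degrees C before luminescent detection.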
D1 antag = blocks dopamine activation of the human D1 receptor; HEK293 TREx D1 cells, calcium flux, dopamine EC80; stronger effect = lower value; activity change, negative = inhibition, % at 10 µM; 360,000 compounds, 3.2% hits; AID 504652; in the data active means activity change below about -30%; further: on the % scale 0 is the no-effect control and ±100 the full control effect
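Cells carrying a force-coupled, tetracycline-inducible human D1 receptor report calcium flux. Each well gets a 10 s baseline, compound with 180 s monitoring, then an EC80 dopamine stimulus with a second 180 s kinetic read.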
D1 ag = activates the human D1 dopamine receptor; AID 504660; activation, % at 2 µM; HEK293 T-REx D1 cells, calcium flux, agonist mode; P21728; 360,000 compounds, 1% hits; in the data active means activation above about 30%; further: 0% is about no effect
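Agonism was scored from calcium flux recorded over 180 s (1 read/s) after pintool compound addition, following a 10-cycle baseline. Cells were inducible force-coupled HEK293 TREx D1, plated overnight at 30 C and loaded with no-wash calcium dye.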
D3 ag = D3 dopamine receptor (human) agonism; 410,000 compounds, 0.58% hits; max activation, %; D3R DiscoveRx beta-arrestin cells, luminescence, 90 min; P35462; in the data active means max activation above about 30%; further: 0% is about no effect
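Agonist mode: compounds and dopamine controls were applied to plated cells for 90 min at 37 degrees C after an overnight attachment at 1500 cells/well. Luminescent read-out followed 30 - 60 minutes at room temperature with DiscoveRx detection reagent.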
Starred values were filed as active, the others as inactive; ? = inconclusive; . = no result shown.

SMILES	D1 PAM	D3 antag	D1 antag	D1 ag	D3 ag
Cc1c(C(=O)N2CCN(c3ccccn3)CC2)oc2c(F)cccc12	-0.9	-12.2	-10.8	2.8	60.0*
CCOC(=O)C1=C(CN2CCC(C(=O)OCC)CC2)NC(=O)NC1c1ccc(Cl)cc1 (centres undefined)	4.3	.	-3.7	0.6	-2.9
COc1ccc(CCC(C)NC2CCCCCCC2)cc1 (centres undefined)	-1.1	-67.2*	-3.0	7.5	-11.0
CCOc1cc(/C=N/NC(=O)c2cccc([N+](=O)[O-])c2)ccc1OS(=O)(=O)c1ccccc1	-5.5	-61.2*	6.2	2.1	-1.6
Cn1c(=O)n(-c2ccc3c(c2)OCO3)c2nc(-c3ccccc3)nc(C(N)=O)c21	-2.5	.	-2.9	3.6	-9.3
O=C(c1cccs1)N1CCN(Cc2ccccc2)CC1	-8.2	-16.8	3.8	8.6	10.7
CCN(Cc1ccccc1)C(=O)Cn1c(=O)n(-c2ccc(Cl)cc2)c(=O)c2c(C)c(C)sc21	-0.7	.	1.9	2.6	-15.0
O=C(NCCc1ccccc1)C(c1ccc(F)cc1)N(C(=O)c1csnn1)C1CC1 (centres undefined)	8.5	2.4	15.9	-2.2	0.5
O=S(=O)(Nc1ccc(Cc2ccncc2)cc1)c1ccc(Br)cc1	-7.0	28.3	-73.4*	11.5	-8.1
CCc1ccc(C2c3[nH]c4ccccc4c3CCN2C(=O)CN2CCN(CC)CC2)cc1 (centres undefined)	4.5	-55.2*	12.4	28.0	-14.3
NS(=O)(=O)c1ccc(N=Nc2c(O)ccc3ccccc23)cc1	-1.4	-2.3	10.6	0.2	4.0
CC(=O)OCc1ccccc1Sc1ccccc1C(=O)NCc1ccccc1	11.2	6.6	-44.7*	3.0	4.5
CCOC(=O)c1cc(-c2ccc(C)cc2)n(CCC(=O)NCCc2ccc(C)cc2)c1C	-6.5	.	-15.9	14.1	3.4
O=S(=O)(c1ccccc1)N1CCN(C(=S)NCCCN2CCOCC2)CC1	5.5	-12.5	-46.3*	0.5	-9.7
CN(C)CCCNc1nc2sc3c(c2c(=O)n1CCc1ccccc1)CCCCC3	-3.0	6.6	-24.0	58.5*	-12.5
CCCCCCCCCCOC(=O)C[N+](C)(C)C/C=C(/C)Cl	-3.0	0.7	-4.2	54.8*	-2.1
COC(=O)C1=NN(C(=O)c2ccc(Cl)cc2)C(O)(c2ccccc2)C1 (centres undefined)	-3.5	?	3.2	30.0*	-25.4
CCCCn1nnnc1C(c1ccccc1)N1CCN(CCN2CCOCC2)CC1 (centres undefined)	.	0.0	.	.	-12.0
COc1ccc(C(=O)NCCSCc2ccco2)cc1OC	-7.9	18.4	-34.3*	3.2	-1.7
O=C1[C@H]2CCCC[C@H]2C(=O)N1CCCCN1CCN(c2nsc3ccccc23)CC1	.	-116.0*	.	.	-57.4
CCOC(=O)N1CCN(C(=O)c2ccc3c(c2)N(C)C(=O)/C(=C\c2ccc(OCC)c(OC)c2)S3)CC1	-9.6	62.8	-18.1	2.5	45.9*
Cc1ccc(N(CCC(=O)N2CCOCC2)S(=O)(=O)c2ccccc2)cc1	.	-13.6	-55.4*	2.0	19.1
COc1cc2c(c(OCC(=O)NC(C)C)c1)C(=O)O[C@@H](C)CCCC(=O)CCCCC2	-7.1	22.0	-33.1*	0.5	1.3
CS(=O)(=O)Nc1ccc(C2=NN(C(=O)c3ccccc3)C(c3cccs3)C2)cc1 (centres undefined)	-9.4	-4.0	-34.3*	-1.3	2.7
CCOC(=O)/C=C/C(=O)N1CCN(C(=O)/C=C/C(=O)OCC)CC1	1.3	-7.2	6.6	1.9	-1.7
SMILES	D1 PAM	D3 antag	D1 antag	D1 ag	D3 ag
Cc1cc(C)n2cc(CSc3ccc(Br)cc3)nc2n1	4.7	?	-2.1	2.9	-1.0
O=C(NN1C(=O)/C(=C/c2ccc(O)c([N+](=O)[O-])c2)SC1=S)c1ccccc1Cl	-6.2	-74.3*	14.5	1.6	-30.8
Nc1nnc(SCC(=O)Nc2ccc(N3CCOCC3)c(Cl)c2)s1	-1.1	0.6	-36.6*	8.7	3.7
CC(C(=O)NC1CCCC1)N1CCN(Cc2ccccc2)CC1 (centres undefined)	0.9	-3.4	4.5	5.2	-21.0
CCCN1CCC(NC(=S)Nc2cccc(Cl)c2Cl)CC1	3.2	-3.2	18.9	3.2	-4.1
O=C(NC(=O)N1CCN(c2cccc(Cl)c2)CC1)c1ccc(Cl)cc1	-19.3	?	-37.1*	10.4	-8.8
COc1ccc2nc(NC(=O)c3ccc(S(=O)(=O)N4CCC(C)CC4)cc3)sc2c1	0.2	.	-9.3	4.2	-1.4
O=C(Cc1csc(NC(=O)Nc2cccc(Cl)c2)n1)NCc1cccnc1	-7.5	-1.8	-2.2	1.8	-2.4
Cc1cc(C(=O)CSc2nc(N)cc(=O)[nH]2)c(C)n1CC1CCCO1 (centres undefined)	.	4.7	.	.	2.7
Cc1ccc(Cl)cc1N1CCN(C(=O)C2CCN(Cc3nc(-c4cccc(Cl)c4)oc3C)CC2)CC1	-1.2	.	0.0	0.7	-7.7
Cc1ccc(Cl)cc1Nc1nc2ccccc2n2c(C)nnc12	-3.3	.	11.0	8.2	-4.7
CCOC(=O)c1ccc(NC(=S)N(CCCN2CCCC(C)C2)Cc2cccs2)cc1 (centres undefined)	-5.5	-86.8*	-15.8	5.9	-18.9
COc1ccc(C)cc1NC(=O)Cn1cc(S(=O)(=O)N2CCC(C)CC2)c2ccccc2c1=O	-1.6	.	-8.5	5.1	-6.3
O=C(COc1ccccc1Cl)Nc1ccc(CN2CCCCC2)cc1	-4.0	-17.7	0.7	23.7	-17.6
CCCN1C2CCCC1CC(NC(=O)c1ccc(OC)cc1)C2 (centres undefined)	-8.5	-2.2	-12.1	2.8	0.1
O=c1ccsn1Cc1ccccc1	1.6	?	6.6	3.2	-24.1
CC(C)CCn1c(=O)c2sccc2n2c(CCCC(=O)NC(C)C)nnc12	-4.8	.	-1.0	0.0	-20.8
O=C(N/N=C/c1ccco1)c1cc(-c2ccc3ccccc3c2)n[nH]1	43.0*	-74.9*	0.2	0.4	1.4
COC(=O)c1c(NC(=O)COC(=O)CC(NC(C)=O)c2ccccc2)sc(C)c1C (centres undefined)	-1.6	-17.0	25.7	-0.5	2.9
COc1ccccc1C(=O)Nc1ccnn1C1CCN(C(C)CSC)CC1 (centres undefined)	-6.1	7.6	-39.6*	1.0	1.3
N#CCCN1CCN(S(=O)(=O)c2ccc(C3CCCCC3)cc2)CC1	-6.1	7.5	-19.3	0.2	-1.2
